Compound activity: PubChem, National Center for Advancing Translational Sciences (NCATS)
Compounds with a hit are over-represented: about 11% of the library has one in this group of screens.
MCF10A rerep: inducers of DNA re-replication in MCF 10A breast cells | MCF 10A DNA re-replication, Hoechst nuclear intensity, 48 h | Potency, µM (highest dose often 46.1 µM), most hits filed as activators | hit rate 2.9% among 350,000 | AID 624296; further: nearly all actives have a fitted effect of over 50% in size
RORg inh: ROR gamma (mouse) transcription inhibition | Potency, µM (doses to about 53.6 µM), usual class: inhibitors | hit rate 5.4% among 310,000 | P51450 | Drosophila S2 Gal4-RORgamma UAS-luciferase reporter, 20 h | AID 2551; further: nearly all actives have a fitted effect of over 60% in size
Target sequence (P51450 whole entry, looked up, the tested form may be a part): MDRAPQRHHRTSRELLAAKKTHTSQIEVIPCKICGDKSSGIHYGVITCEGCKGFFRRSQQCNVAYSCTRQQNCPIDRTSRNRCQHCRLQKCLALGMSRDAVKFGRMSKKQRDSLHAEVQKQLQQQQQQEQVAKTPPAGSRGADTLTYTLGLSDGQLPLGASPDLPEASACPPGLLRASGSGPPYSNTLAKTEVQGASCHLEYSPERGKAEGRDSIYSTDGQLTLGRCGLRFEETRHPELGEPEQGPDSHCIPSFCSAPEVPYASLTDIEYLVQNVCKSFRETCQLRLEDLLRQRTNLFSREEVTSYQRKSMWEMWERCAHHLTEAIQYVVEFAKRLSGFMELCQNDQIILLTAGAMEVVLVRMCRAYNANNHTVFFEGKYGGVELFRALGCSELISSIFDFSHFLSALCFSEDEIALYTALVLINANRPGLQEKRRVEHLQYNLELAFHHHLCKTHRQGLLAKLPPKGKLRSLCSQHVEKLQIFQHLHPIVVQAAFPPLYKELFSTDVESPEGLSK
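Schneider cells (Drosophila), stable Gal4 DBD–ROR gamma + UAS-luc; 1 hr cmpd preincubation; Cu2+ induction 700 uM final; 20 hr ambient; luminescence.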
Gal4-VP16 FLuc: counter-screen for ROR gamma inhibitors: Gal4-VP16 reporter; Drosophila S2 Gal4-VP16 UAS-luciferase, luminescence, 20 h; Potency, µM (titrated, usually from 53.6 µM), most hits filed as inhibitors; hit rate 3.5% among 310,000;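 further: Gal4-VP16 expression switched on by copper sulfate through the metallothionein promoter; nearly all actives have a fitted effect of over 50% in size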
SW480 rerep: inducers of DNA re-replication in SW480 colon cancer cells | SW480 DNA re-replication, Hoechst DNA content imaging, 48 h | hit rate 1.8% among 340,000 | Potency, µM (titrated, usually from 46.1 µM), most hits filed as activators; further: nearly all actives have a fitted effect of over 55% in size
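250 cells/well; 23 nL cpd via pin tool; 48 hr, 37 C, 5% CO2; Hoechst 40 min; imager read of total nuclear intensity, ex 405/em 500-530 nm.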
IL1B secr inh: inhibitors of inflammasome signaling (IL-1 beta secretion); THP-1 LPS/ATP IL-1B secretion, AlphaLISA, 16 h; active compounds read low; activity change, % at 57.5 µM; hit rate 4.7% among 360,000; in the data active means activity change below about -50%; inconclusive means mostly about -30% to -49%
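THP-1 cells pretreated 1 hr with compounds (up to 57.5 uM final), then stimulated with LPS (250 ng/mL final) plus ATP (1.25 mM final); secreted IL-1B measured by AlphaLISA after 16 hr, decreased signal indicating inhibition.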
Hits are given with their value; - = inactive; ? = inconclusive; . = no result shown; [ ] = dose if it differs, or a comment. Unless noted, the call rests on the fitted dose curve; in most records, active means well fitted curve in the direction sought with a large enough effect; inconclusive means small, poorly fitted or top-dose-only effect, or another doubt; inactive means no such curve, though single readings can be large; an effect the other way counts as inactive or inconclusive.

SMILES | MCF10A rerep | RORg inh | Gal4-VP16 FLuc | SW480 rerep | IL1B secr inh
CC(=O)OC1CCC2C3CCc4cc(OP(=O)(N5CC5)N5CC5)ccc4C3CCC12C (stereo not given) | . | . | . | . | -
O=C(CSc1ncn[nH]1)N1N=C(c2ccc(Cl)cc2)CC1c1ccco1 (stereo not given) | ? | - | - | - | -52.6
COc1ccc(Nc2nc(-c3ccccc3)nc3ccccc23)cc1S(=O)(=O)N1CCOCC1 | ? | ? | - | - | -73.8
CCCCCn1c(NC(=O)c2ccco2)c(S(=O)(=O)c2ccc(C)cc2)c2nc3ccccc3nc21 | - | ? | - | - | -
CC(C)c1ccc(N=C2N=C(N)c3ccccc32)cc1 | ? | - | - | - | -96.0
O=C1C2C3c4ccccc4C(c4ccccc43)[C@@H]2C(=O)N1c1ccccn1 (stereo not given in full) | - | - | - | - | -
C=CCn1c(COc2ccccc2)nnc1SCC(=O)N/N=C/c1ccc(C)cc1 | - | - | - | - | -
COc1cc(C(=O)Oc2cccc(Nc3ncnc4ccccc34)c2)cc(OC)c1OC | - | - | ? | - | -95.1
O=C(NCCCN1CCCC1)c1ccc2c(c1)N(Cc1cccc(Cl)c1)C(=O)c1ccccc1S2(=O)=O | . | . | . | . | -
O=C(NCc1ccco1)Nc1ccc(Br)cc1 | - | - | ? | - | -
O=C(COC(=O)CCC1CCCC1)Nc1cccc(S(=O)(=O)N2CCOCC2)c1 | - | . | . | - | -87
Cc1ccc[n+](CC(=O)/C=C2\N(C)c3ccccc3C2(C)C)c1 | - | ? | - | - | -
O=C(Cc1cccs1)Nc1nnc(SCc2ccc(C(F)(F)F)cc2)s1 | - | 10µM | - | - | -
CN(C)S(=O)(=O)c1cccc(C(=O)NC(=S)N(CCC#N)Cc2cccnc2)c1 | - | 2µM | -[10 µM] | - | -
COc1ccc2c(c1)C1=NN(/C(C)=C/C(C)=O)C(c3ccc(F)cc3)C1CC2 (stereo not given) | ? | - | ? | - | -
O=C1CN(C(=O)CSc2nc3cc(Cl)ccc3c(=O)n2Cc2ccccc2)c2ccccc2N1 | - | ? | 12.6µM | - | -71.7
NC(N)=NCCCC(NC(=O)c1ccccc1)C(=O)Nc1ccc2ccccc2c1 (stereo not given) | - | . | . | - | -
COC(=O)C1=C(C)N(C)C(=S)NC1c1ccc(Cl)cc1 (stereo not given) | ? | 7.9µM | 11µM | - | -
O=c1c2ccccc2nc(-c2ccccc2Cl)n1O | - | 10µM | ? | - | -
CC(CNC(=O)COC(=O)c1ccco1)c1ccccc1 (stereo not given) | - | . | . | - | -
COc1cc(C=CC(=O)N2CCN(CC(=O)N3CCCC3)CC2)cc(OC)c1OC | . | . | . | . | -
COCC(=O)N[C@@H]1c2ccccc2CC[C@@H]1OCc1ccccc1 | - | . | . | - | -
O=C(Nc1ccccc1)c1nc[nH]c1C(=O)N1CCN(c2ccccc2)CC1 | - | . | . | -[9.22 µM] | -
CCOc1ccc(C(=O)Nc2cnn(Cc3ccc(Cl)c(Cl)c3)c2)cc1 | 0.65µM | - | - | - | -
CC(C)CCCCCCCCCCCCC(=O)NCC(=O)NC1C(O)C(O)C(Nc2ncnc3nc[nH]c23)OC1C(O)CO (stereo not given) | - | . | . | ? | -99.7
SMILES | MCF10A rerep | RORg inh | Gal4-VP16 FLuc | SW480 rerep | IL1B secr inh
O=C(COC(=O)c1cccs1)Nc1ccc(Cl)cn1 | - | . | . | - | -
CC(C)Cn1cnc2c(c(-c3ccccc3)c(-c3ccccc3)n2Cc2ccco2)c1=N | ? | ? | - | ? | -65.1
Cc1ccc2nc(C(F)(F)F)c(C#N)c(N)c2c1 | 3.3µM | - | - | ? | -101
COc1cc(NC(=O)CCn2c(=S)[nH]c3ccccc3c2=O)cc(OC)c1OC | . | . | . | . | -
Cc1ccc(NCC(=O)N/N=C\c2ccc[nH]2)cc1 | - | 6.3µM | ? | - | -
CC(=O)Nc1cccc(Oc2nc(-c3ccccn3)nc3ccccc23)c1 | ? | 5.62µM | ? | - | .
Cc1ccc(CNC(=O)c2ccc3nc4[nH]c5ccccc5c4nc3c2)cc1 | . | ? | 7.1µM | . | .
COc1ccc(-c2ccc([C@H]3[C@H]4C=CC[C@@H](C)[C@@H]4C(=O)N3Cc3ccccc3)c(F)c2)cc1OC | - | ? | - | -[9.22 µM] | ?
Cc1ccc(C)c(NC(=S)N(CCc2ccncc2)C(C)C)c1 | - | 11µM | - | - | -
COc1cc(NC(=S)Nc2cccc(Cl)c2Cl)c(OC)cc1Cl | - | ? | ? | -[9.22 µM] | -
COc1ccc(C(=O)CCN2CCc3cc(OC)c(OC)cc3C2)cc1 | 3.66µM | ? | ? | - | -58.9
O=C(CSCc1ccccc1)N1CCN(c2ccc(F)cc2)CC1 | 25.9µM | ? | - | - | ?
